According to the supplement of paper PMC8728848:
This excerpt belongs to a sample that is enriched for the strongest signals.

What was measured:
Experiment in all cases: glycan array binding signal (z-score within array); higher = stronger binding
Conditions in all cases: glycan notation: IUPAC condensed, linker removed
[1] = target: Fuc(a1-2)Gal(b1-3)GalNAc(b1-3)Gal(a1-4)Gal(b1-4)Glc
Procedure, shortened: (§1)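 From the Consortium for Functional Glycomics database, 3228 arrays were curated, keeping only those whose protein sequence was available. Binding is given as a within-array Z-score averaged across arrays sharing a protein sequence and across linkers. Negative Z-scores can be read as non-binding.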

[2] = target: Fuc(a1-2)Gal(b1-3)GlcNAc(b1-2)Man(a1-3)[Fuc(a1-2)Gal(b1-3)GlcNAc(b1-2)Man(a1-6)]Man(b1-4)GlcNAc(b1-4)[Fuc(a1-6)]GlcNAc
Procedure, shortened: as §1

[3] = target: Fuc(a1-2)Gal(b1-3)[Fuc(a1-4)]GlcNAc
Procedure, shortened: as §1

Fuc(a1-2)Gal6S(b1-4)Glc = target: Fuc(a1-2)Gal6S(b1-4)Glc
Procedure, shortened: as §1

Fuc(a1-4)GlcNAc = target: Fuc(a1-4)GlcNAc
Procedure, shortened: as §1

Fuc(b1-3)GlcNAc = target: Fuc(b1-3)GlcNAc
Procedure, shortened: as §1

[4] = target: Gal(a1-3)Gal(b1-4)GlcNAc(b1-2)Man
Procedure, shortened: as §1

[5] = target: Gal(a1-3)Gal(b1-4)GlcNAc(b1-3)GalNAc
Procedure, shortened: as §1

[6] = target: Gal(a1-4)Gal(b1-4)GlcNAc(b1-3)Gal(b1-4)Glc
Procedure, shortened: as §1

Gal(b1-3)GalNAc(b1-3)Gal = target: Gal(b1-3)GalNAc(b1-3)Gal
Procedure, shortened: as §1

[7] = target: Gal(b1-3)GlcNAc(b1-2)Man(a1-3)[Gal(b1-3)GlcNAc(b1-2)Man(a1-6)]Man(b1-4)GlcNAc(b1-4)[Fuc(a1-6)]GlcNAc
Procedure, shortened: as §1

[8] = target: Gal(b1-3)[Fuc(a1-4)]GlcNAc(b1-2)Man
Procedure, shortened: as §1

[9] = target: Gal(b1-4)GlcNAc(b1-2)Man(a1-3)[Gal(b1-4)GlcNAc(b1-2)Man(a1-6)]Man(b1-4)GlcNAc(b1-4)[Fuc(a1-6)]GlcNAc
Procedure, shortened: as §1

[10] = target: Gal(b1-4)GlcNAc(b1-2)Man(a1-3)[Gal(b1-4)GlcNAc(b1-2)Man(a1-6)][Gal(b1-4)GlcNAc(b1-4)]Man(b1-4)GlcNAc(b1-4)[Fuc(a1-6)]GlcNAc
Procedure, shortened: as §1

[11] = target: Gal(b1-4)GlcNAc(b1-2)Man(a1-6)Man(b1-4)GlcNAc(b1-4)GlcNAc
Procedure, shortened: as §1

[12] = target: Gal(b1-4)GlcNAc(b1-2)[Gal(b1-4)GlcNAc(b1-6)]Man(a1-6)[Gal(b1-4)GlcNAc(b1-2)Man(a1-3)]Man(b1-4)GlcNAc(b1-4)[Fuc(a1-6)]GlcNAc
Procedure, shortened: as §1

[13] = target: Gal(b1-4)GlcNAc(b1-3)Gal(b1-3)GalNAc
Procedure, shortened: as §1

[14] = target: Gal(b1-4)GlcNAc(b1-3)Gal(b1-4)GlcNAc
Procedure, shortened: as §1

[15] = target: Gal(b1-4)GlcNAc(b1-3)Gal(b1-4)GlcNAc(b1-2)Man(a1-3)[Gal(b1-4)GlcNAc(b1-3)Gal(b1-4)GlcNAc(b1-2)Man(a1-6)]Man(b1-4)GlcNAc(b1-4)[Fuc(a1-6)]GlcNAc
Procedure, shortened: as §1

[16] = target: Gal(b1-4)GlcNAc(b1-3)Gal(b1-4)GlcNAc(b1-3)Gal(b1-4)GlcNAc(b1-2)Man(a1-3)[Gal(b1-4)GlcNAc(b1-3)Gal(b1-4)GlcNAc(b1-3)Gal(b1-4)GlcNAc(b1-2)Man(a1-6)]Man(b1-4)GlcNAc(b1-4)[Fuc(a1-6)]GlcNAc
Procedure, shortened: as §1

[17] = target: Gal(b1-4)GlcNAc(b1-3)Gal(b1-4)GlcNAc(b1-3)Gal(b1-4)GlcNAc(b1-3)Gal(b1-4)GlcNAc(b1-2)Man(a1-3)[Gal(b1-4)GlcNAc(b1-3)Gal(b1-4)GlcNAc(b1-3)Gal(b1-4)GlcNAc(b1-3)Gal(b1-4)GlcNAc(b1-2)Man(a1-6)]Man(b1-4)GlcNAc(b1-4)[Fuc(a1-6)]GlcNAc
Procedure, shortened: as §1

[18] = target: Gal(b1-4)GlcNAc(b1-3)Gal(b1-4)GlcNAc(b1-3)Gal(b1-4)GlcNAc(b1-3)Gal(b1-4)GlcNAc(b1-3)Gal(b1-4)GlcNAc(b1-2)Man(a1-3)[Gal(b1-4)GlcNAc(b1-3)Gal(b1-4)GlcNAc(b1-3)Gal(b1-4)GlcNAc(b1-3)Gal(b1-4)GlcNAc(b1-3)Gal(b1-4)GlcNAc(b1-2)Man(a1-6)]Man(b1-4)GlcNAc(b1-4)[Fuc(a1-6)]GlcNAc
Procedure, shortened: as §1

[19] = target: Gal(b1-4)GlcNAc(b1-3)Gal(b1-4)GlcNAc(b1-6)[Gal(b1-3)]GalNAc
Procedure, shortened: as §1

Gal6S(b1-3)GlcNAc6S = target: Gal6S(b1-3)GlcNAc6S
Procedure, shortened: as §1

Gal6S(b1-4)Glc6S = target: Gal6S(b1-4)Glc6S
Procedure, shortened: as §1

GalNAc4S6S(b1-4)GlcNAc = target: GalNAc4S6S(b1-4)GlcNAc
Procedure, shortened: as §1

[20] = target: GlcNAc(a1-3)Gal(b1-4)GlcNAc
Procedure, shortened: as §1

[21] = target: GlcNAc(b1-2)[GlcNAc(b1-6)]Man(a1-6)[GlcNAc(b1-2)Man(a1-3)]Man(b1-4)GlcNAc(b1-4)[Fuc(a1-6)]GlcNAc
Procedure, shortened: as §1

[22] = target: GlcNAc(b1-3)Gal(b1-4)GlcNAc(b1-2)Man(a1-3)[GlcNAc(b1-3)Gal(b1-4)GlcNAc(b1-2)Man(a1-6)]Man(b1-4)GlcNAc(b1-4)GlcNAc
Procedure, shortened: as §1

[23] = target: GlcNAc(b1-3)Gal(b1-4)GlcNAc(b1-3)Gal(b1-4)GlcNAc(b1-2)Man(a1-3)[GlcNAc(b1-3)Gal(b1-4)GlcNAc(b1-3)Gal(b1-4)GlcNAc(b1-2)Man(a1-6)]Man(b1-4)GlcNAc(b1-4)[Fuc(a1-6)]GlcNAc
Procedure, shortened: as §1

Kdn(a2-3)Gal(b1-3)GalNAc = target: Kdn(a2-3)Gal(b1-3)GalNAc
Procedure, shortened: as §1

[24] = target: Man(a1-3)[Man(a1-6)]Man(b1-4)GlcNAc(b1-4)[Fuc(a1-6)]GlcNAc
Procedure, shortened: as §1

[25] = target: Neu5Ac(a2-3)Gal(b1-3)GlcNAc(b1-2)[Neu5Ac(a2-3)Gal(b1-3)GlcNAc(b1-4)]Man(a1-6)[Neu5Ac(a2-3)Gal(b1-3)GlcNAc(b1-2)Man(a1-3)]Man(b1-4)GlcNAc(b1-4)GlcNAc
Procedure, shortened: as §1

[26] = target: Neu5Ac(a2-3)Gal(b1-3)GlcNAc6S
Procedure, shortened: as §1

[27] = target: Neu5Ac(a2-3)Gal(b1-4)GlcNAc(b1-2)Man(a1-3)[Neu5Ac(a2-3)Gal(b1-4)GlcNAc(b1-2)Man(a1-6)]Man(b1-4)GlcNAc(b1-4)[Fuc(a1-6)]GlcNAc
Procedure, shortened: as §1

[28] = target: Neu5Ac(a2-6)Gal(b1-4)GlcNAc(b1-2)Man(a1-3)[Neu5Ac(a2-3)Gal(b1-4)GlcNAc(b1-2)Man(a1-6)]Man(b1-4)GlcNAc(b1-4)GlcNAc
Procedure, shortened: as §1

[29] = target: Neu5Ac(a2-6)Gal(b1-4)GlcNAc(b1-2)Man(a1-3)[Neu5Ac(a2-6)Gal(b1-4)GlcNAc(b1-2)Man(a1-6)]Man(b1-4)GlcNAc(b1-4)[Fuc(a1-6)]GlcNAc
Procedure, shortened: as §1

[30] = target: Neu5Ac(a2-6)Gal(b1-4)GlcNAc(b1-6)[Gal(b1-3)GlcNAc(b1-3)]Gal(b1-4)Glc
Procedure, shortened: as §1

[31] = target: Neu5Ac(a2-8)Neu5Ac(a2-8)Neu5Ac(a2-3)[GalNAc(b1-4)]Gal(b1-4)Glc
Procedure, shortened: as §1

Neu5Ac(b2-6)GalNAc = target: Neu5Ac(b2-6)GalNAc
Procedure, shortened: as §1

Gal(a1-3)Gal = target: Gal(a1-3)Gal
Procedure, shortened: as §1

[32] = target: Gal(b1-4)GlcNAc(b1-3)GalNAc
Procedure, shortened: as §1

[33] = target: Man(a1-2)Man(a1-3)[Man(a1-2)Man(a1-6)]Man(a1-6)[Man(a1-3)[Man(a1-6)]Man(a1-6)]Man(b1-4)GlcNAc(b1-4)GlcNAc
Procedure, shortened: as §1

[34] = target: Man(a1-2)Man(a1-6)[Man(a1-3)]Man(a1-6)[Man(a1-2)Man(a1-2)Man(a1-3)]Man(b1-4)GlcNAc(b1-4)GlcNAc
Procedure, shortened: as §1

[35] = target: Neu5Ac(a2-3)[GalNAc(b1-4)]Gal(b1-4)GlcNAc
Procedure, shortened: as §1

[36] = target: Neu5Gc(a2-3)Gal(b1-3)GlcNAc
Procedure, shortened: as §1

B1: BTL (Bryothamnion triquetrum) (protein)
chain: ADPICGSSGYSCTTPAILTPKSPGSFPSGYSKVIVTGVGGSYSVYIHRPDGFKVYKASEGGCASFGSYSGGGNSEVGKYGSGGTVVAVACK
[1]
  glycan array binding signal (z-score): -0.262
[2]
  glycan array binding signal (z-score): 2.75
[3]
  glycan array binding signal (z-score): -0.245
Fuc(a1-2)Gal6S(b1-4)Glc
  glycan array binding signal (z-score): -0.244
Fuc(a1-4)GlcNAc
  glycan array binding signal (z-score): -0.199
Fuc(b1-3)GlcNAc
  glycan array binding signal (z-score): -0.257
[4]
  glycan array binding signal (z-score): -0.311
[5]
  glycan array binding signal (z-score): -0.244
[6]
  glycan array binding signal (z-score): -0.208
Gal(b1-3)GalNAc(b1-3)Gal
  glycan array binding signal (z-score): -0.22
[7]
  glycan array binding signal (z-score): 4.76
[8]
  glycan array binding signal (z-score): -0.111
[9]
  glycan array binding signal (z-score): 4.92
[10]
  glycan array binding signal (z-score): 0.352
[11]
  glycan array binding signal (z-score): -0.192
[12]
  glycan array binding signal (z-score): 6.49
[13]
  glycan array binding signal (z-score): -0.107
[14]
  glycan array binding signal (z-score): -0.27
[15]
  glycan array binding signal (z-score): 6.38
[16]
  glycan array binding signal (z-score): 5.89
[17]
  glycan array binding signal (z-score): 4.48
[18]
  glycan array binding signal (z-score): 4.45
[19]
  glycan array binding signal (z-score): -0.128
Gal6S(b1-3)GlcNAc6S
  glycan array binding signal (z-score): -0.24
Gal6S(b1-4)Glc6S
  glycan array binding signal (z-score): -0.18
GalNAc4S6S(b1-4)GlcNAc
  glycan array binding signal (z-score): -0.129
[20]
  glycan array binding signal (z-score): -0.194
[21]
  glycan array binding signal (z-score): 4.85
[22]
  glycan array binding signal (z-score): -0.193
[23]
  glycan array binding signal (z-score): 4.09
Kdn(a2-3)Gal(b1-3)GalNAc
  glycan array binding signal (z-score): -0.259
[24]
  glycan array binding signal (z-score): 4.2
[25]
  glycan array binding signal (z-score): -0.099
[26]
  glycan array binding signal (z-score): -0.24
[27]
  glycan array binding signal (z-score): 5.15
[28]
  glycan array binding signal (z-score): -0.249
[29]
  glycan array binding signal (z-score): 8.12
[30]
  glycan array binding signal (z-score): -0.204
[31]
  glycan array binding signal (z-score): -0.289
Neu5Ac(b2-6)GalNAc
  glycan array binding signal (z-score): -0.274

B2: FBG1 (Homo sapiens), Q9UK22 (protein)
chain: MDGDGDPESVGQPEEASPEEQPEEASAEEERPEDQQEEEAAAAAAYLDELPEPLLLRVLAALPAAELVQACRLVCLRWKELVDGAPLWLLKCQQEGLVPEGGVEEERDHWQQFYFLSKRRRNLLRNPCGEEDLEGWCDVEHGGDGWRVEELPGDSGVEFTHDESVKKYFASSFEWCRKAQVIDLQAEGYWEELLDTTQPAIVVKDWYSGRSDAGCLYELTVKLLSEHENVLAEFSSGQVAVPQDSDGGGWMEISHTFTDYGPGVRFVRFEHGGQDSVYWKGWFGARVTNSSVWVEP
[1]
  glycan array binding signal (z-score): 0.049
Gal(a1-3)Gal
  glycan array binding signal (z-score): -0.252
[32]
  glycan array binding signal (z-score): 5.13
[33]
  glycan array binding signal (z-score): 4.33
[34]
  glycan array binding signal (z-score): 4.93
[35]
  glycan array binding signal (z-score): -0.217
[36]
  glycan array binding signal (z-score): -0.177
